# MCF10A rerep = DNA re-replication induction in MCF 10a cells; MCF 10A DNA re-replication, Hoechst nuclear intensity, 48 h; 2.9% of 350,000 active; Potency, µM (titrated, usually from 46.1 µM), for inactives: top-dose activity, positive = re-replication, actives largely listed as activators; also: % of control where 0% means no effect; nearly all actives have a fitted effect of over 50% in size
# Mito fusion act = blocks mitochondrial division or promotes mitochondrial fusion; S. cerevisiae fusion-defective mutant growth rescue, CellTiterGlo 48 h; Potency, µM (titrated, usually from 46.1 µM), for inactives: at the top dose growth rescue (activation), most hits filed as activators; 0.23% of 320,000 active; AID 485298; also: % of control where 0% means no effect; nearly all actives have a fitted effect of over 45% in size
#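 Luminescent cell viability in 1536-well qHTS format served as the measure of rescued growth in ts fusion-mutant S. cerevisiae cultured on non-fermentable YPEG for 48 hours at 37C.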
# SW480 rereplic = inducers of DNA re-replication in SW480 colon cancer cells; Potency, µM (highest dose often 46.1 µM), for the others: top-dose re-replication activation, hits mostly activators; SW480 DNA re-replication, Hoechst DNA content imaging, 48 h; 1.8% of 340,000 active; also: % of control where 0% means no effect; nearly all actives have a fitted effect of over 55% in size
#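 DNA re-replication was detected as more nuclei of elevated Hoechst intensity after 48 hr exposure to compound (23 nL pinned per well of 250 cells).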
# A-T KAP1 phos = potential ataxia-telangiectasia treatments restoring KAP-1 phosphorylation; 0.19% of 320,000 active; F2112 A-T fibroblasts, KAP-1 phosphorylation AlphaLISA; neocarzinostatin DNA damage 30 min before lysis; Potency, µM (top dose mostly 57.5 µM), for inactives: at the top dose activation, usual class: activators; also: % of control where 0% means no effect; nearly all actives have a fitted effect of over 45% in size
#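 hTERT-immortalized A-T patient fibroblasts (F2112), 500 cells/well in OPTI-MEM, 1% FBS, got compounds for 60 min, then NCS for 30 min at 37C. Lysates were then assayed for phospho-KAP-1 by AlphaLISA (anti-pKAP1 donor, anti-KAP1 acceptor beads), 6 hr at 25C.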
# Integrin act MD = activates integrin-mediated alleviation for muscular dystrophy. alpha7betagal myoblasts, beta-gal FDG fluorescence, 48 h. 0.064% of 350,000 active. Potency, µM (series often up to 38.3 µM), inactives show top-dose activation, most hits filed as activators;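 also: 100% = response of the positive control SU9516; nearly all actives have a fitted effect of over 60% in size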
#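 alpha7betagal+/- myoblasts (passage 13, 250/well) treated 48 h at 37C with compounds at 1:260 dilution of DMSO stock. Lysed, then beta-galactosidase activity read as FDG fluorescence (ex 480/em 540) after 30 min, with pre-read for autofluorescence.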
# Active calls of the source: *; ? = inconclusive; . = no result shown; ! = not confirmed by another sample; [ ] = another dose, or the depositor's remark. Hits are enriched below; roughly 4.2% of the tested compounds scored in any of these assays. Calls follow the shape of the dose curve; as a rule, active = well fitted activation curve with a large enough effect; inconclusive = small, poorly fitted or top-dose-only effect; inactive = no such curve, though single readings can be large or run the other way. Potency is read from the fitted curve at half-maximal effect.
SMILES,MCF10A rerep,Mito fusion act,SW480 rereplic,A-T KAP1 phos,Integrin act MD
Brc1ccc(-c2csc(-c3c[nH]c4ccccc34)n2)cc1,?,0%,2%,-4%,5%
COc1ccc(C(=O)CSc2nnc(CCc3ccccc3)n2-c2ccccc2)cc1,7.3µM*,-7%,17%,1%,29%
COc1ccc(OCC(=O)NNC(=S)NC(=O)C2CCCCC2)cc1,.,-3%,.,27%,.
COc1ccc(N2COC3c4cccc5cccc(c45)C32)cc1 (stereo not drawn),23µM*,0%,1%,.,-63%
COc1ccccc1N1CCN(S(=O)(=O)c2ccc3c(c2)NC(=O)C(C)C(=O)N3)CC1 (stereo not drawn),9%,-1%,14%,1%,22%
O=C1OCCN1C(=O)[C@H]1[C@H](c2ccc(F)cc2)C(c2ccccc2)=NN1c1ccccc1,5.2µM*,.,21µM*,20%,4%
C=CCc1cc(Cl)ccc1OCCCn1ccnc1,-5%,-1%,-3%,-5%,-15%
COC(=O)C1(C)CCc2cc(OC)ccc2C1=O (stereo not drawn),11%,-2%,-2%,10%,5%
CC1=C(C(=O)N2CCOCC2)CC(CC(=O)NC2CCCC2)C(=O)N1Cc1ccc(F)cc1 (stereo not drawn),.,.,.,.,12%
CCn1c(/C=C/c2cc(Br)ccc2O)nc2ccccc2c1=O,16µM*,0%,?,5%,?
COCCOC(=O)c1c(C)oc2ccc(NS(=O)(=O)c3ccccc3)cc12,-3%,8%,-7%,-3%,-9%
CCOc1cccc2cc(C(=O)NCCC3=CCCCC3)c(=O)oc12,-3%,1%,-5%,25%,-4%
O[C@@H]1C[C@H](c2ccccc2)N(CC2CCCCC2)C[C@H]1n1cc(C2CC2)nn1,.,.,.,.,22%
C[C@](N)(Cc1ccc(O)c(O)c1)C(=O)O,-54%,-6%,2.8µM*!,-14%,.
Cc1ccc(C(=O)c2ccc(C)cc2)cc1,-1%,-4%,-1%,0%,-2%
CCCCCc1cc(OC)cc2c1C(=O)OC(C)(C)O2,-1%,.,-47%,5%,-32%
Cc1ccsc1/C=N\NC(=O)Cn1nnc2ccccc21,?,-8%,18µM*,-1%,-11%
CCOCCCn1c(=N)c(S(=O)(=O)c2ccccc2)cc2c(=O)n3cc(C)ccc3nc21,8.2µM*,6%,5.8µM*,0%,-9%
COc1ccc2nc(NC(=O)Nc3cccc4ccccc34)sc2c1,9.2µM*,-2%,-19%,-3%,-75%
O=C1CSC2(CCN(CCCN3c4ccccc4Sc4ccc(Cl)cc43)CC2)N1,19µM*,.,7%,.,.
COc1ccc(CCN2C(=O)c3ccccc3NC2c2cc(Cl)c(O)c(OC)c2)cc1 (stereo not drawn),2.6µM*,?,8.2µM*,-4%,-52%
COC(=O)c1cc(NC(=O)c2cccc(C(F)(F)F)c2)c(=O)oc1C,-2%,-2%,1%,0%,1%
CCC(=O)N1c2ccc(S(=O)(=O)NCCc3ccc(OC)c(OC)c3)cc2CC1C (stereo not drawn),0%,5%,-1%,4%,35%
C[C@@]12C(=O)N(CC3CC3)CC(=O)N1[C@H](/C=C/c1ccccc1)[C@@H]1C(=O)N(c3ccccc3)C(=O)[C@@H]12,15%,2%,?,8%,15%
Cc1cc(NC(=O)c2cncc(Br)c2)ccc1NC(=O)c1cc2ccccc2o1,2.9µM*,-1%,?,3%,-49%
SMILES,MCF10A rerep,Mito fusion act,SW480 rereplic,A-T KAP1 phos,Integrin act MD
Cc1ccc(C(C)C)c(OCCCN(C)Cc2ccccc2)c1,23µM*,-9%,?,35µM*,35%
N#Cc1c(SCC(=O)Nc2nc3ccc(Br)cc3s2)sc2c(O)cc(=O)[nH]c12,15%,2%,12µM*,-4%,67%
Cc1ccc(NS(=O)(=O)c2cc3c4c(cccc4c2)C(=O)NC3=O)cc1C,15µM*,-3%,28%,-3%,-50%
Cc1cccc(C(=O)Nc2ccccc2C(=O)NCc2ccco2)c1,9%,2%,-1%,13%,1%
O=C(CC(=O)NCc1cccnc1)NCc1cccnc1,-7%,-2%,1%,2%,-25%
CCCCC[C@]12Cc3cc(OC)c(OC)cc3[C@H](O1)c1c(cc(C)oc1=O)O2,.,0%[9.22 µM],.,10%[11.5 µM],.
CCCc1c(C(=O)N/N=C(\C)c2ccccc2O)nnn1-c1nonc1N,.,.,.,.,-22%
CCCCC[C@@H](/C=C/C1C(=O)C=C[C@H]1C/C=C\CCCC(=O)OC)OC(C)=O (stereo partly drawn),18µM*,.,-22%[9.22 µM],.,-41%
CC1(C)CC(=O)C=C(c2ccc(-c3cnc4ccccc4c3)cc2)C1=O,.,.,.,.,-2%
CCOC(=O)c1nnn(-c2nonc2N)c1-c1ccc(Br)cc1,0.65µM*,10%,-3%,7%,9%
CC1CCN(C(=O)COC(=O)c2cccc(NS(=O)(=O)c3ccccc3)c2)CC1,-12%,5%,?,0%,-20%
O=c1c(-c2ccccc2)cocc1-c1ccccc1,.,.,.,.,13%
C/C(CCc1ccco1)=N/NC(=O)CCC(=O)Nc1cccc(Cl)c1,-1%,0%,-5%,-7%,-9%
O=C(CSc1nc2ccc(Nc3nc(N4CCOCC4)nc(N4CCOCC4)n3)cc2s1)Nc1ccccc1Cl,18µM*,-1%,?,1%,-44%
Cc1cccc(C(=O)N2CCc3cc(-c4nc(NC(=O)Cn5nnc6ccccc6c5=O)sc4C)ccc32)c1,.,8%,.,0%,.
CC(C)(C)c1ccc(CN2N=C(/C=C/c3ccccc3)CCC2=O)cc1,21µM*,5%,?,1%,-14%
Cc1cc(C)cc(OCc2ccc(C(=O)N3N=C(C(F)F)CC3(O)C(F)F)o2)c1 (stereo not drawn),23µM*,9%,6%,4%,7%
CCN(CC)c1ccc(/C=N/NC(=O)c2cnccn2)cc1,2.3µM*,3%,?,-5%,-20%
CNc1nc(SCc2ccc(C)cc2)nc2c1CCCC2,15µM*,-9%,-1%,11%,-20%
CCOc1ccccc1C(=O)Nc1ccc2c(c1)C(=O)NC2=O,-1%,2%,-8%,2%,24%
c1ccc(N2N=C(c3cccs3)CC2c2ccco2)cc1 (stereo not drawn),8.2µM*,-5%,8.2µM*,28µM*,-25%
CCOC(=O)c1[nH]c(C)c(C(=O)OCC(=O)NC(C)c2ccc(F)cc2)c1C (stereo not drawn),?,-1%,9.2µM*,9%,-15%
CCN1C(=O)c2cccc3c(NC(=O)c4ccc(OC)c(OC)c4)ccc1c23,-2%,-2%,-12%,0%,-8%
COc1ccc2nc(SCC(=O)NCC3CCCO3)c(C#N)cc2c1 (stereo not drawn),23µM*,-3%,-4%,3%,7%

# Bioassay records deposited in PubChem by National Center for Advancing Translational Sciences (NCATS).
